Screening data as filed in PubChem.
This is a sample that favours compounds with a hit; in the whole collection about 13% have one here.
WT yeast gro inh: growth inhibition of WT yeast, mitochondrial fusion screen; mitochondrial fusion phenotypic screen, WT strain; inhibition, % at 10 µM; hit rate 2.1% among 190,000; AID 1362; in the data active means inhibition above about 58%; tested in S. cerevisiae
CHOP inh: inhibitors of CHOP induction in ER stress response | CHO-K1 CHOP-promoter luciferase, tunicamycin-induced, 15-18 h | hit rate 3.8% among 220,000 | inhibition, % at 10 µM;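 active means compounds that reduced the stress-induced luciferase reporter signal by more than about 70% of percent inhibition, limit read from the data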
Lmaj promast: inhibitors of Leishmania major promastigote growth. Leishmania major promastigotes, resazurin fluorescence viability. inhibition, % at 10 µM. hit rate 9% among 200,000. AID 1063; in the data active means inhibition above about 50%;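 further: promastigotes grown with compound for 44 hours at 28 °C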
RAM network inh: inhibitors of the yeast RAM network | S. cerevisiae dse1pr::URA3 reporter, 5-FOA growth OD615, 2 d; analog-sensitive cbk1-as2 kinase mutant strain | inhibition, % at 50 µM | hit rate 1.8% among 190,000 | AID 868;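 active means inhibition above a set limit, 3 SD over mean compound inhibition, cut at about 8.4% in these data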;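 further: inhibition rescues growth on 5-FOA so higher OD means more RAM inhibition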
Lmaj promast 1uM: L. major promastigote growth inhibition, 1 uM repeat | shares compounds with Lmaj promast | resazurin fluorescence, 48 h | inhibition, % at 1 µM | hit rate 13% among 1,100 | AID 1258;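 active means inhibition above about 50% in both repeat tests, limit read from the data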
Of the large screens only hits and unclear results are named; the others gave an inactive call (follow-up assays come after a bar, where shown).

Cc1ccc(OC(C)c2nnc(N)s2)cc1Cl (stereo unspecified)	Lmaj promast 99.6 | Lmaj promast 1uM inactive
CCOc1ccc(N(C(=O)c2cnsn2)C(C(=O)NC2CCCCC2)c2ccncc2)cc1 (stereo unspecified)	Lmaj promast 76.0 | Lmaj promast 1uM inactive
Cc1ccc2[nH]c3c(c2c1)CCc1cn[nH]c1-3	Lmaj promast 51.6 | Lmaj promast 1uM inactive
N#CC(C(=O)c1ccccc1)=C1SCCS1	none (no result: WT yeast gro inh, Lmaj promast, RAM network inh)
CC12CCCCN1CCCc1c2[nH]c2ccccc12 (stereo unspecified)	Lmaj promast 64.4 | Lmaj promast 1uM inactive
O=C(NCCc1ccc(Cl)cc1)C1CCC(=O)N1Cc1ccc(F)cc1 (stereo unspecified)	none
O=c1sc(Nc2ccccc2)nc2ccsc12	Lmaj promast 100.0 | Lmaj promast 1uM inactive
Cc1cc(Cl)ccc1NC(=O)CSc1nnc(-c2ccncc2)n1Cc1ccco1	none
O=C1CN(c2ccc(Cl)cc2)C2(CCCCC2)S1	Lmaj promast 66.5 | Lmaj promast 1uM inactive
O=C1C2ON(c3ccc(Br)cc3)C(c3cccnc3)C2C(=O)N1C1CCCCC1 (stereo unspecified)	Lmaj promast 85.1 | Lmaj promast 1uM 72.3
COc1ccc(NC(=O)c2oc3ccccc3c2NC(=O)c2ccco2)c(OC)c1	none
CCCCc1cc(O)c(CCCC)c(O)c1	Lmaj promast 98.8 | Lmaj promast 1uM inactive
CCSc1nnc(-c2cccnc2)n1Cc1ccco1	none
COc1ccc(C2=NN(c3nc4ccccc4s3)C(=O)/C2=C\N(C)C)cc1	Lmaj promast 53.9 | Lmaj promast 1uM inactive
COc1ccc(CC(=O)NC(C)c2nnc(SCC(=O)c3ccc(Br)cc3)n2C)cc1 (stereo unspecified)	Lmaj promast 74.8 | Lmaj promast 1uM inactive
CN1CCN(/N=C/c2ccc(-c3ccccc3)cc2)CC1	Lmaj promast 97.8 | Lmaj promast 1uM inactive
COc1cccc2c(=O)c(C/C=C(/C)Cl)c(C)[nH]c12	Lmaj promast 100.4 | Lmaj promast 1uM 99.3
COC(=O)c1nn(-c2ccc(Oc3ccccc3)cc2)c(=O)cc1O	none
CN1CCCC1CCNC1C2CC3CC(C2)CC1C3 (stereo unspecified)	Lmaj promast 53.2 | Lmaj promast 1uM inactive
CC1(C)CC(=O)c2cc(C(=O)NNc3ccccc3)c(=O)n(-c3ccccc3)c2C1	Lmaj promast 52.3 | Lmaj promast 1uM inactive
COC(=O)c1ccc(C(=O)OC)c(NC(=O)CCC(=O)O)c1	none
COc1ccc(/C=N/NC(=O)c2cccc(Br)c2)cc1COc1ccccn1	none (no result: WT yeast gro inh, Lmaj promast, RAM network inh)
COc1ccc2ccccc2c1CNC(=O)CC1C(=O)NCCN1CC(C)(C)C (stereo unspecified)	none (no result: WT yeast gro inh, Lmaj promast, RAM network inh)
CN(C)CCCC(C)(O)C(Cc1ccccc1)c1ccccc1 (stereo unspecified)	Lmaj promast 85.8 | Lmaj promast 1uM inactive
COc1ccc(C(=O)NNC(=O)CSc2nnc(-c3cccnc3)o2)cc1	none
Cc1[nH]c2ccccc2c1C(C[N+](=O)[O-])c1ccco1 (stereo unspecified)	none
COc1ccc(CCNC(=O)CSc2nnc(C(C)N(C)C)n2Cc2ccccc2)cc1OC (stereo unspecified)	none
Cc1ccc(CNC(=O)c2cccc(OCc3c(C)noc3C)c2)cc1	Lmaj promast 80.2 | Lmaj promast 1uM inactive
Cc1ccc2[nH]c3c(c2c1)CCC3=O	none
CCOC(=O)c1ccc(-n2c(CN3CCC(O)CC3)nc3ccc([N+](=O)[O-])cc3c2=O)cc1	none
COc1cc(C(=O)Nc2nnc(CC(C)C)s2)c([N+](=O)[O-])cc1OC	none
CC(=O)C1=NN(c2ccccc2)C(c2cccs2)N1c1ccc(N(C)C)cc1 (stereo unspecified)	Lmaj promast 96.0 (no result: WT yeast gro inh) | Lmaj promast 1uM inactive
COc1ccc(C(CC(=O)NCc2ccccc2)Sc2n[nH]c(-c3ccccc3)n2)cc1 (stereo unspecified)	none
CCCCc1ccc(N=N/C(C(=O)Nc2cc(OC)c(NC(C)=O)cc2OC)=C(/C)O)cc1	none
Cc1cc2c(c(/C=C/C(=O)c3ccccc3)c1)OC1(C=C2)Oc2ccccc2C(=O)N1C (stereo unspecified)	Lmaj promast 97.7 | Lmaj promast 1uM inactive
O=C(Nc1ccc(Cl)cn1)c1ccc([N+](=O)[O-])o1	Lmaj promast 99.7 | Lmaj promast 1uM 79.7
O=C(CSc1nc2c(sc3ccccc32)c(=O)n1CCCN1CCOCC1)NCC1CCCO1 (stereo unspecified)	none
CC(NC(=O)c1cc(S(=O)(=O)N(C)C)ccc1N1CCCC1)C1CC2CCC1C2 (stereo unspecified)	none
N#C/C(=C\C=C\c1ccccc1)c1nc(-c2ccc(Cl)cc2)cs1	none (no result: WT yeast gro inh, Lmaj promast, RAM network inh)
CN(c1ccc(O)cc1)c1nc(-c2ccccc2)cs1	CHOP inh 89.7, Lmaj promast 88.7 | Lmaj promast 1uM inactive
Nc1nonc1C(=O)N/N=C/c1cccc([N+](=O)[O-])c1	Lmaj promast 54.1 | Lmaj promast 1uM inactive
COc1ccc(-c2ncncc2-c2csc(C)n2)c(O)c1OC	none
CCCCCCCCCCCCCCC[C@H](O)[C@H](N)CO	none (no result: WT yeast gro inh, Lmaj promast, RAM network inh)
CC(=O)Nc1ccc(NC(=O)c2ccco2)cc1	none
c1ccc2c(-c3nc(-c4ccncc4)no3)cccc2c1	none
Cc1[nH]c2ccccc2c1/C=N/Nc1ccc([N+](=O)[O-])cc1	none
CCCOc1c(Br)cc(C2C3=C(CCCC3=O)N(CC)C3=C2C(=O)CCC3)cc1OC	none
C=CCn1c(SCC(=O)NC(=O)c2cccc([N+](=O)[O-])c2)nnc1-c1ccccc1F	none
Cc1ccc(S(=O)(=O)N2CCOCC2)cc1C(=O)c1nccn1C	none
Cc1noc(C)c1S(=O)(=O)Nc1ccc(O)c2c(=O)cc(-c3ccccc3Cl)oc12	none (no result: WT yeast gro inh, Lmaj promast, RAM network inh)
Cc1ccccc1OCC(=O)Nc1ccc2c(c1)OCCO2	none (no result: WT yeast gro inh, Lmaj promast, RAM network inh)
CCOc1ccccc1OCCC(=O)OCC(=O)c1ccc[nH]1	none
CN(C(=O)c1ccc2c(Cl)c3c(nc2c1)CCC3)c1ccccc1	none
CCN1C(=O)N(c2cccc3ccccc23)C(C)=CC1(C)C	Lmaj promast 50.7 | Lmaj promast 1uM inactive
COc1ccc(N2COC3c4cccc5cccc(c45)C32)cc1 (stereo unspecified)	Lmaj promast 75.2 | Lmaj promast 1uM inactive
CC1=NN(/C(=N\c2nnc(C)s2)Nc2ccc(C(C)(C)C)cc2)[C@H](c2ccc(C)cc2)S1	WT yeast gro inh 79.8, Lmaj promast 64.4 | Lmaj promast 1uM inactive
CCOC(=O)C1(N(CC)CC)Sc2cc(C)ccc2NC1=O (stereo unspecified)	Lmaj promast 93.8 (no result: CHOP inh) | Lmaj promast 1uM inactive
CCN(CC)c1ccc(NC(=O)c2ccc(Br)o2)c(C)c1	Lmaj promast 57.2 | Lmaj promast 1uM inactive
CCOC(=O)c1c(C)oc2c1C(=O)c1ccccc1C2=O	Lmaj promast 97.9 | Lmaj promast 1uM inactive
CCn1c(N2CCN(S(=O)(=O)c3ccc(F)cc3)CC2)nc2ccccc21	none
Cc1nn(-c2ccccc2)c(N)c1C(O)(C(F)(F)F)C(F)(F)F	Lmaj promast 98.3 | Lmaj promast 1uM inactive
Cc1c(NC(=O)OC(C)C)sc(=S)n1C	Lmaj promast 96.7 | Lmaj promast 1uM inactive
COc1cc2c(C#N)c(N3CCCC3)nc(N)c2c(N)n1	none (no result: WT yeast gro inh, Lmaj promast, RAM network inh)
CCOc1ccc(Br)cc1S(=O)(=O)Nc1ccccc1N1CCOCC1	Lmaj promast 100.1 | Lmaj promast 1uM inactive
Cc1c(Cl)cccc1N/C(SCC(=O)N1CCCCCC1)=C(/C#N)c1nc2ccccc2s1	Lmaj promast 99.6 | Lmaj promast 1uM inactive
